Shown are actives, neighbours in structure and some others; about 0.37% of the full set was active somewhere.
IMPase Li inh: membrane-permeable IMPase blocker, potentiated with lithium | AID 1457 | CHO-M1 cells, IP1 TR-FRET (IP-One), carbachol + lithium | Potency, µM (top dose mostly 59.4 µM), for inactives: at the top dose activity, negative = IMPase inhibition, most hits filed as inhibitors | 210,000 compounds, 0.35% hits;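 also: IP1 builds up when IMPase is blocked and the TR-FRET signal falls; potency is read from the fitted curve at half-maximal effect; plate controls were basal vehicle for no effect and high inhibitor control for full effect; nearly all actives have a fitted effect of over 50% in size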
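CHO cells stably expressing M1 receptor (2000/well) were cultured 16–30 h, then exposed to compounds with a small lithium addition for 30 min at 37C. IP1 was measured by TR-FRET competition; AC50 from Hill fits.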
PTAP TSG101 blk: blocks PTAP/TSG101 interaction to inhibit HIV-1 budding | 340,000 tested, under 10 active | Potency, µM (top dose mostly 115 µM), for the others: at the highest dose activity change, negative = inhibition, usual class: inhibitors | Fluorescence polarization, FITC-PTAP peptide / Tsg101 binding | Q99816; active = well fitted inhibition curve with a large enough effect in the main read-out, with a control signal flat, not every such curve was filed as active; inconclusive = small, poorly fitted or top-dose-only effect, or effect the other way, or a change in a side signal; inactive = no such curve, though single readings can be large or run the other way; also: potency is read from the fitted curve at half-maximal effect; % of control where 0% means no effect
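Fluorescence polarization binding of Tsg101 binding domain (10 uM final) to FITC-labeled PTAP peptide (50 nM final) in HEPES pH 7.5 buffer with NaCl, Tween 20, EDTA, TCEP. Compounds added before peptide; binding 20 min at RT.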
CBFb RUNX1 block: inhibitors of human CBF-beta and RUNX1 interaction; Q01196+Q13951; AlphaScreen CBFb-His/RUNX1-biotin binding, biochemical; Potency, µM (highest dose often 59.8 µM), for the others: at the top dose activity, negative = inhibition, usual class: inhibitors; 230,000 tested, under 10 active; AID 1477; also: % of control where 0% means no effect
Target sequence (Q01196 whole entry, looked up): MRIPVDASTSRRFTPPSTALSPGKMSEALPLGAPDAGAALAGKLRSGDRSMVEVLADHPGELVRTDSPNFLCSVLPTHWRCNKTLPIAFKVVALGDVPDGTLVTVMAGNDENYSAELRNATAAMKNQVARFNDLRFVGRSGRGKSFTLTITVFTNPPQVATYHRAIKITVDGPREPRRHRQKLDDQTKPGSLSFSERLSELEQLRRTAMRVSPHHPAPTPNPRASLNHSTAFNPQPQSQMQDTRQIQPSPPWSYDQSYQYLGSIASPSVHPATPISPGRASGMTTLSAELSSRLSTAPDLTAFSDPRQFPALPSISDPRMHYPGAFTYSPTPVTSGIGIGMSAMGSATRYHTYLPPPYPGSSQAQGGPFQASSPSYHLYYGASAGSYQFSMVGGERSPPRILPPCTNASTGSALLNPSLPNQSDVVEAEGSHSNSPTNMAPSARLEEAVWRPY
Target sequence (Q13951 whole entry, looked up): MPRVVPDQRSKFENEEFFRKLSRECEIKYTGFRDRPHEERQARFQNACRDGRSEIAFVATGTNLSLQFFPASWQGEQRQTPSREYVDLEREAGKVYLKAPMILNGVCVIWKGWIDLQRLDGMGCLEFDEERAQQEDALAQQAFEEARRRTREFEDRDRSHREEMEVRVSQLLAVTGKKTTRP
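Bead-based AlphaScreen assay; binding partners His-tagged CBF-beta and biotinylated RUNX1 at 30 nM each. Compound exposure 15 min after a 20-min protein preincubation; bead step 90 min; all steps at room temperature.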
A-T KAP1 phos: potential ataxia-telangiectasia treatment; AID 485349; F2112 A-T fibroblasts, KAP-1 phosphorylation AlphaLISA; neocarzinostatin DNA damage 30 min before lysis; 320,000 compounds, 0.19% hits; Potency, µM (titrated, usually from 57.5 µM), for inactives: at the highest dose activation, most hits filed as activators; also: potency is read from the fitted curve at half-maximal effect; % of control where 0% means no effect; nearly all actives have a fitted effect of over 45% in size
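ATM-like activity read as KAP-1 phosphorylation via AlphaLISA donor/acceptor antibody pairs after lysis and 6 hr at 25C. Cells were ATM-null patient fibroblasts (F2112, hTERT), dosed 60 min, then exposed to the DSB inducer NCS for 30 min.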
The depositor's hits bear a star; ? = inconclusive; nt = no result shown; [ ] = dose if it differs, or a comment. Unless noted, calls follow the shape of the dose curve; as a rule, active = well fitted curve in the direction sought with a large enough effect; inconclusive = small, poorly fitted or top-dose-only effect, or another doubt; inactive = no such curve, though single readings can be large; an effect the other way counts as inactive or inconclusive.

SMILES | IMPase Li inh | PTAP TSG101 blk | CBFb RUNX1 block | A-T KAP1 phos
CCOC(=O)c1c(S(=O)(=O)N2CCN(C)CC2)c(C)n(C)c1C | nt | -5% | nt | 1%
COC(=O)[C@@H]1C[C@@]2(O)[C@@H](O)[C@@H](O)[C@@H](O)C[C@H]2N1Cc1ccc(Cl)cc1 | 3% | -3% | 4% | 40µM*
COC(=O)c1c(NC(=O)C2C3CCC(C3)C2C(=O)O)sc2c1CCCCC2 (stereo unspecified) | -7% | 0% | -5% | 5%
N#Cc1ccc(CSc2nnc(NC(=O)c3ccc4ncsc4c3)s2)cc1 | 7.9µM* | -1% | ? | 9%
C=CCn1c2ccccc2c(=O)c2cc(C#CC3(O)CCCCC3)ccc21 | nt | -2% | nt | 25µM*
CC1CCN(CC(=O)Nc2ccccc2C(=O)NC2CC2)CC1 | nt | 1% | nt | 3%
COc1ccc(NC(=O)c2cc(-c3ccco3)on2)c(OC)c1 | nt | 1% | nt | 11%
COc1ccc(CCN2C(=O)C(O)=C(C(=O)c3ccco3)C2c2cccs2)cc1OC (stereo unspecified) | 6.3µM* | -1% | 7% | -4%
CCSc1cnn(-c2ccccc2)c(=O)c1SCC | 10µM* | -2% | 1% | 3%
Cc1n[nH]c(=O)c2ccccc12 | nt | -3% | 5% | 8%
COc1cccc(-c2nc(CCl)cs2)c1 | 0% | 0% | 2% | -2%
CCN(CC)C(=O)CN1C(=O)/C(=C/c2ccccc2)SC1=S | nt | -6% | 12% | 6%
Cc1c[n+](CC(=O)c2ccccc2)c(C)cn1 | nt | -5% | nt | -13%
COc1ccc(C(=O)C(CN2CCOCC2)c2ccccc2)cc1 (stereo unspecified) | 6%[38.3 µM] | 0% | 0% | nt
O=C(NNC(=O)c1cc([N+](=O)[O-])ccc1Cl)c1cccnc1 | nt | -5% | nt | 4%
FC(F)(F)c1cc(CCN2C(=S)NC[C@@H]2c2ccccc2)cc(C(F)(F)F)c1 | nt | -1% | 18% | 35µM*
O=C(Nc1ccc(-c2nc3cccnc3s2)cc1)c1cccnc1Cl | nt | -5% | 2% | 14µM*
COc1cccc(-c2nc(NCC3CCCO3)c3ccccc3n2)c1O (stereo unspecified) | 14µM* | -2% | -7% | -3%
COc1ccc(CCn2c(S)nc3ccccc3c2=O)cc1 | nt | 1% | nt | 1.8µM*
CCCC(=O)Nc1nn(CCC)c2nc3ccccc3cc12 | 8%[38.3 µM] | -5% | -2% | 28µM*
COc1cccc(C2C(C(=O)c3cc4ccccc4o3)=C(O)C(=O)N2CCN2CCOCC2)c1 (stereo unspecified) | nt | -2% | nt | 1%
O=C(Nc1ccc(Cl)cc1Cl)c1csc(-c2cccnc2)n1 | nt | 3% | 5% | 40µM*
COc1cccc(OC)c1C(=O)NC(=O)Nc1c(C)cccc1C | nt | -4% | nt | 3.5µM*
Brc1ccc(-c2nc3ccccc3s2)s1 | 11µM* | 0% | 24% | 9%
COc1ccc(-c2nc3cnc(Oc4cccc(Cl)c4)nc3n(CCC#N)c2=O)cc1 | 5µM* | nt | nt | nt
SMILES | IMPase Li inh | PTAP TSG101 blk | CBFb RUNX1 block | A-T KAP1 phos
CC1=NN(C(C#N)c2ccc([N+](=O)[O-])cc2)C(C)(C)C1 (stereo unspecified) | nt | 2% | -2% | 3.5µM*
c1ccc(N2CCN(c3cnccn3)CC2)nc1 | nt | -6% | 1% | 4%
CC(=O)Nc1cccc(NC(=O)c2cc(-c3cccnc3)nc3ccc(Cl)cc23)c1 | 12% | -2% | -4% | 1%
Cc1ccc(NC(=O)c2ncn(CCCN3CCN(c4ccccn4)CC3)n2)cc1C | nt | -14% | nt | nt
CCCCOc1cccc(C(=O)Nc2ccc(N3CCN(CC)CC3)cc2)c1 | 29%[38.3 µM] | -2% | 4% | 0%
Cc1ccc(NC(=O)CSc2nc(N)c3cc4c(nc3n2)CCCC4)cc1 | 1% | 4% | -15% | 2%
COC(=O)c1cc(C#N)c(NCc2ccc(Cl)cc2Cl)nc1C | 8.9µM* | -2% | 0% | 0%
COC(=O)c1cc2c(-c3ccccc3)c(C)c3ccccn3c-2c1C(=O)OC | -19%[38.3 µM] | -9% | nt | -2%
CCOc1cc2[nH]c(=S)n(CCCC(=O)NCc3ccco3)c(=O)c2cc1OCC | 14µM* | 0% | 3% | -1%
CN(C)C1=NC[C@H](Cc2ccccc2)N1CCCC1CCCCC1 | nt | -7% | nt | 11%
Fc1ccc(C2=NN(c3ccccc3)C(c3ccco3)C2)cc1 (stereo unspecified) | -27% | -2% | ? | 7%[11.5 µM]
Cc1cccc(N=Cc2[nH]c3ccc(Br)c(Cl)c3c2O)c1 | -1% | 3% | -11% | 4%
CCCCSc1cnn(-c2ccccc2)c(=O)c1SCCCC | -24% | -11% | ? | nt
